About 14,000 (4.5%) of roughly 310,000 compounds showed an effect of 50% or more. Effects have a minus sign here. The full list was thinned out, with strong results kept by preference.
What follows are compounds tested against human ether-à-go-go-related gene (hERG) potassium channel (human, UniProt Q12809) (assay: primary screen, population patch clamp on CHO cells stably expressing hERG; higher = less effect of the substance).
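Note: peak tail current of the secondary pulse compared with the same well before compound.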

Chain of human ether-à-go-go-related gene (hERG) potassium channel (Q12809 whole entry, looked up): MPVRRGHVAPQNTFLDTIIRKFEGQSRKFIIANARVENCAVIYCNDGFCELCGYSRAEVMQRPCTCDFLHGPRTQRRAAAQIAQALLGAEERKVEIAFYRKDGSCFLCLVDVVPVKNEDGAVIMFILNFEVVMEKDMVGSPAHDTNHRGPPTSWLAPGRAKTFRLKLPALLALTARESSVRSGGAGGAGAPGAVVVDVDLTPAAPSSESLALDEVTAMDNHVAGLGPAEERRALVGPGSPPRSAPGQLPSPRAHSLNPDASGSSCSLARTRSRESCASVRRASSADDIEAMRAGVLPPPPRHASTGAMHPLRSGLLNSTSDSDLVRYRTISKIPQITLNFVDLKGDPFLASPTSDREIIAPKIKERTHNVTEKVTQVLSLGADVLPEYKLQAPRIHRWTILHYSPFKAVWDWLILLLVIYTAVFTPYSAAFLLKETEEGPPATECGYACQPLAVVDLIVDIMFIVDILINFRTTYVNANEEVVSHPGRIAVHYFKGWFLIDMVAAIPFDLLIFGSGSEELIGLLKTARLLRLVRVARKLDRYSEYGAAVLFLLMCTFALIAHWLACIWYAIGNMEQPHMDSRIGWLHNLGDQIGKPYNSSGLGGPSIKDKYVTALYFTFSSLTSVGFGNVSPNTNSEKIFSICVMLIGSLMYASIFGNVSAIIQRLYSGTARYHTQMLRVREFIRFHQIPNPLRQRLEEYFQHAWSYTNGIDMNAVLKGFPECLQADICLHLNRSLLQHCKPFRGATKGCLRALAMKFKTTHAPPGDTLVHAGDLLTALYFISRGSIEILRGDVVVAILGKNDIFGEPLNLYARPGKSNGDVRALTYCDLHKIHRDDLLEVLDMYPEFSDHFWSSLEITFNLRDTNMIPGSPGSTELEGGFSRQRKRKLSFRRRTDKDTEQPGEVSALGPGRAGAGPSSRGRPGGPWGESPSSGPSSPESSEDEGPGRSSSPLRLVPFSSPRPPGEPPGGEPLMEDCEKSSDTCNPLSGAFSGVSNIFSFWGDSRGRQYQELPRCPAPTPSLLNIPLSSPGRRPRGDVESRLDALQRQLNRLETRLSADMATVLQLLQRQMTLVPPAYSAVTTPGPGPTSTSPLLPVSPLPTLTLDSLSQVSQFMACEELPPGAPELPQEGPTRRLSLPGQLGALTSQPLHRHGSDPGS

| SMILES | hERG current change (%, negative = inhibition) at 10uM |
| --- | --- |
| Cc1ccc(C(=O)OCC(=O)NC(=O)NCc2ccccc2)cc1C | 7.95% |
| Cc1cccc(/C(N)=N/OC(=O)c2ccc(Br)o2)c1 | 11.7% |
| CCN1CCN(c2ccc(S(=O)(=O)N3CCCCC3)cc2NC(=O)/C=C/c2cc(OC)ccc2OC)CC1 | -52.7% |
| Cc1nc2ccccc2n1/N=C/c1ccc([N+](=O)[O-])o1 | -58.9% |
| Nc1nc(CSCCO)nc(Nc2ccccc2)n1 | 9.39% |
| CCOC(=O)CCNC(=O)N1CCCC(C(=O)c2cccc(OC(C)C)c2)C1 (stereo not shown) | -10.3% |
| CC(C)c1cc(CNC(=O)CC2C(=O)NCCN2CC2CCCCC2)on1 (stereo not shown) | 11.2% |
| COC(=O)c1ccc(NC(=O)c2ccccc2N(C)S(=O)(=O)c2ccccc2)cc1 | 16.3% |
| O=C(Cc1ccccc1)N/N=C/c1cc2c(cc1Cl)OCO2 | 1.85% |
| O=C(CCN1CCCC1=O)NC1CCCc2c1cnn2-c1ccc(F)cc1F (stereo not shown) | -2.54% |
| COc1cccc(CNC(=O)C2CCN(S(=O)(=O)N3CCC(C)CC3)CC2)c1 | -3.44% |
| Cl.OC(COc1ccccc1F)CN1CCC(Cc2ccccc2)CC1 (stereo not shown) | -76.2% |
| CCOC(=O)C1(CCOC)CCN(Cc2cccc(OCc3ccccc3)c2)CC1 | -42.4% |
| CC(=O)NC1CC2CCC(C1)N2Cc1ccc(C)cc1 (stereo not shown) | -25.4% |
| O=c1[nH]c(N/N=C\c2ccc3c(c2)OCO3)nc2ccccc12 | -70.7% |
| NC(=S)NNc1ccc(Cl)c(Cl)c1 | 16.3% |
| CC1CC2c3cccc(C(=O)O)c3C(=O)N2c2ccc(Cl)cc21 (stereo not shown) | 5.97% |
| O=[N+]([O-])c1ccc(O)c(/C=N/n2c(-c3ccccc3)n[nH]c2=S)c1 | 17.9% |
| O=C(Cn1cccc1C(=O)c1ccccc1)NCCCc1ccccc1 | -8.33% |
| CCOC(=O)C1=NN(c2ccc(Cl)cc2)C(c2ccccc2)CC1=O (stereo not shown) | -5.12% |
| CC(=O)c1ccc(OC(=O)C2CC(=O)N(c3cccc(C)c3)C2)cc1 (stereo not shown) | -1.85% |
| O=c1oc(Nc2ccc(F)cc2)nc2ccccc12 | 6.68% |
| Cc1ccc(C(=O)OCC(=O)Nc2cc(C(C)(C)C)nn2-c2ccccc2)c(O)c1 | -8.07% |
| Cc1ccc(C(C(=O)NC2CCCCC2)N(C(=O)c2csnn2)C2CC2)o1 (stereo not shown) | -57.6% |
| Cc1cccc(CCNC(=O)CCNS(=O)(=O)c2cc(Br)cnc2N)c1 | -5.7% |
| CC(=O)N1CCC(N(C(=O)Nc2ccc(C)c(C)c2)C2CCCC2)CC1 | -31.2% |

| SMILES | hERG current change (%, negative = inhibition) at 10uM |
| --- | --- |
| CN(C)CCCNC(=S)Nc1ccc(Oc2ccccc2)cc1 | -3.24% |
| Cn1c(=O)c2c(-c3ccc(C(C)(C)C)cc3)n(N3CCOCC3)cc2n(C)c1=O | -26.7% |
| CCOC(=O)C1(CC2CCCCO2)CCN(S(=O)(=O)c2ccc(C)s2)CC1 (stereo not shown) | 9.12% |
| CC(C)(C)c1cc(CN2CCCC(O)C2)c(O)c(C(C)(C)C)c1 (stereo not shown) | -13.9% |
| O=C(Nc1ccccc1C(=O)Nc1ccncc1)c1ccc([N+](=O)[O-])cc1 | -4.77% |
| COc1ccc(CCNC(=O)Cc2cc(=O)[nH]c(=O)[nH]2)cc1OC | -9.44% |
| CNC(=S)N(CCc1cccc(C)c1)Cc1cc2cc(OC)c(OC)cc2[nH]c1=O | -16.7% |
| O=C(O)c1c2c(nc3ccc(S(=O)(=O)N4CCC(C(=O)NC5CCCC5)CC4)cc13)CCCCC2 | 9.65% |
| CC(=O)Nc1ccc(-c2csc(Nc3ccc(S(N)(=O)=O)cc3)n2)cc1 | -1.99% |
| CCOC(=O)C1CCCN(CCC(=O)Nc2ccccc2)C1.Cl (stereo not shown) | -9.04% |
| CCCCCc1nc2ccccc2c(=O)n1-c1ccccc1[N+](=O)[O-] | -24.5% |
| Cc1ccc(OCC(=O)N(C)CC(=O)Nc2ccc(F)cc2)c([N+](=O)[O-])n1 | -24.2% |
| CCN(CC)CCn1c2ccccc2c2cnc(N=CN(C)C)c(C#N)c21 | -31.8% |
| COc1cc2c(cc1OC)CN(Cc1cc(=O)oc3cc(C)c(C)cc13)CC2 | -37.6% |
| O=C(CCNc1cc(Cl)cc(Cl)c1)c1ccco1 | -4.77% |
| CC(=O)c1ccc(-n2cc(C#N)c(=O)[nH]c2=O)cc1 | 18.9% |
| COc1ccc(Cl)cc1NC(=S)N(Cc1cccnc1)Cc1ccco1 | -73.8% |
| CCCCNC(=O)[C@H]1C[C@H]1[C@@H](O)[C@H](CO)NC(=O)[C@H](CC(C)C)NC(=O)OC(C)(C)C | 16.1% |
| COc1ccc(N(C(=O)/C=C/c2ccc(OC)c(OC)c2)C2=CC3CCC(C2)N3C)cc1.Cl (stereo not shown) | -69.6% |
| CCCN1CCC(N(C)CCc2ccc(OC)c(OC)c2)CC1 | -11.4% |
| COc1ccc(C(=O)Nc2cc(C(=O)O)cc(C(=O)O)c2)cc1Cl | 19.5% |
| Cc1ccc(NC2=C(Cl)C(=O)OC2OC(=O)c2ccco2)cc1 (stereo not shown) | -42.2% |
| CC(=O)c1ccc(NC(=O)C(C)N2CCN(C/C=C/c3ccccc3)CC2)cc1 (stereo not shown) | -71.4% |
| CCN1CCN(C(=O)c2nn(-c3ccc(OC)cc3)c(=O)c3c2c2ccccc2n3C)CC1 | -4.67% |
| C=CCn1cc(C(=O)NCCOC)c(=O)c2cc(S(=O)(=O)N(CC)CC)ccc21 | -13.9% |
| Clc1ccc(CN2CCC(Cc3ccccc3)CC2)cc1 | -40.9% |

Source: publication PMC4336329 (PLoS ONE, 2015)
